Growth data for 16 molecules are collected here from PubChem BioAssay (NCI).

What all share (assay): NCI-60 one-dose screen, 48 h (100 = growth as untreated, 0 = no growth, -100 = all killed)
Holding throughout (details): 10 µM

The test system of test [1] is EKVX NSCLC.
Test [2] relates to SN12C renal.
In test [3] the test system is UO-31 renal.
Test [4] has as its system TK-10 renal.
In test [5] the test system is ACHN renal.
Test [6] relates to CAKI-1 renal.
In test [7] the test system is MOLT-4 leukemia.
For test [8], the system named is SR leukemia.
Test [9] deals with CCRF-CEM leukemia.
Test [10] deals with A498 renal.

Structures are written as SMILES. This is part of a sample that, as a whole, favours compounds with a hit. Of some 83,000 tested, about 20% had one in any assay.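 Growth was measured after 48 h exposure to one concentration of compound in 96-well plates. Values under 10 count as active.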 Active and inactive are the calls of the source.

Consider `O=[P@@]1(c2ccccc2)O[C@H](COCc2ccccc2)[C@@H](OCc2ccccc2)[C@H](OCc2ccccc2)[C@H]1O`, for which the growth in test [1] was 70.7% (inactive); in test [2] it was 82.9% (inactive); in test [3], 90.5% (inactive); in [4] it was 76% (inactive); in [5], 78.7% (inactive); in [6], 72.8% (inactive). The figures for the growth in test [7] and in [8] were 94.3% (inactive) and 103% (inactive), respectively.

As to `COc1ccc(/C(=C2/O[C@@H]([C@H]3COC(C)(C)O3)[C@H]3OC(C)(C)O[C@@H]23)c2cc(OC)c(OC)c(OC)c2)cc1O`, the growth is 101% (inactive) in [1]; 84.5% (inactive) in test [2]; 123% (inactive) in [3]; 117% (inactive) in test [4]; 49.5% (inactive) in test [5]; 111% (inactive) in [6]. In addition, the growth in test [9] was 60.8% (inactive); in [7] it was 60.5% (inactive); in [8] it was -13.6% (active).

`CC(C)N(CCNc1nc(C(Cl)(Cl)Cl)nc2cc(Cl)ccc12)C(C)C`: the growth was 8.11% (active) in test [1]; 17.9% (inactive) in [2]; -29% (active) in test [3]; -84.3% (active) in [4]; -36.2% (active) in [5]; -84.1% (active) in [6]. Besides, the values for the growth in test [9] and in [8] were -8.62% (active) and -28.4% (active), respectively.

Regarding `Nc1nc(N=Nc2ccc(O)cc2)cc(=O)[nH]1`, the growth in [1] is 91.4% (inactive); in test [2], 101% (inactive); in test [3], 93.6% (inactive); in test [4] it was 120% (inactive); in [5] it was 105% (inactive); in test [6], 91.4% (inactive). For the same molecule, the growth in test [9] is 97.5% (inactive); in [7] it was 104% (inactive); in [8], 94.3% (inactive).

On to `COc1ccc(-c2csc(NC(=O)CSc3nc(C)c(-c4ccccc4)n3Nc3ccccc3)n2)cc1`, for which the growth in test [1] is 38.3% (inactive); in test [2] it was 42.1% (inactive); in [3], 4.89% (active); in test [4] it was 86.1% (inactive); in [5], 59% (inactive); in test [6] it was 20% (inactive). The growth is 28.3% (inactive) in [9], 31.1% (inactive) in [7] and 40.7% (inactive) in test [8].

As for `Nc1ccc2c(c1)Cc1cc(N)c(Br)cc1-2`, the growth is 46.8% (inactive) in test [1]; 113% (inactive) in [2]; 76.9% (inactive) in test [3]; 138% (inactive) in [4]; 87% (inactive) in test [5]; 86.6% (inactive) in test [6]. In test [7], the growth is 94.1% (inactive).

For the molecule `COc1ccc(OC)c2c1C(=O)CC2C` (stereo not drawn), the growth was 98.7% (inactive) in test [1]; 99.3% (inactive) in [2]; 83.7% (inactive) in test [3]; 118% (inactive) in [4]; 113% (inactive) in test [5]; 97.6% (inactive) in [6]. Moreover, the growth in test [9] is 101% (inactive); in [7] it was 112% (inactive); in [8], 113% (inactive).

Consider `CC(C)=NNc1ncnc2c1ncn2C1OC(CO)C(O)C1O` (stereo not drawn), for which the growth in test [1] is 43.7% (inactive); in [2], 20.5% (inactive); in test [3], -3.29% (active); in [4], 57.5% (inactive); in test [5], 12.3% (inactive); in [6], -19% (active). Besides, the growth in test [7] is 56.4% (inactive); in test [8], 14.4% (inactive).

In the case of `COC(=O)C1(C)Cc2cc(OC(C)=O)c(OC(C)=O)cc2N1` (stereo not drawn), the growth in test [1] was 92.2% (inactive); in test [2], 88.8% (inactive); in test [3] it was 32.3% (inactive); in test [4], 87.9% (inactive); in test [5] it was 27.3% (inactive); in test [10], 92.8% (inactive). In addition, the growth was 24.1% (inactive) in [9], 56.6% (inactive) in test [7] and 1.05% (active) in test [8].

`O=C1C(=O)c2ccccc2C(O)=C1CCCc1ccc(C2CCCCCC2)cc1`: the growth in test [1] is 24.9% (inactive); in test [2], 53.4% (inactive); in [3], 24.2% (inactive); in [4], 61% (inactive); in test [5] it was 38.6% (inactive); in [6] it was -34.2% (active). Besides, the results for the growth in [9], in test [7] and in test [8] were 34.7% (inactive), 49.2% (inactive) and 38% (inactive), respectively.

For the molecule `COc1ccc(OC)c(/C=C/c2nc(SC)n(-c3ccc(Cl)cc3)n2)c1`, the growth in test [1] is 61.4% (inactive); in [2], 80.3% (inactive); in test [3], 39.6% (inactive); in [4] it was 92.3% (inactive); in [5], 67.9% (inactive); in [6], 64.5% (inactive). Further, the growth in test [9] is 71.4% (inactive); in test [7], 73% (inactive); in [8], 41.5% (inactive).

For the molecule `CC1(C)CCC(=NNC(N)=S)CC1`, the growth in test [1] is 90% (inactive); in [2], 105% (inactive); in [3] it was 83.9% (inactive); in test [4] it was 75.9% (inactive); in test [5], 99.7% (inactive); in [6], 96.2% (inactive). The growth in test [9] was 30.3% (inactive); in test [7], 99.8% (inactive); in test [8], 116% (inactive).

Take `O=C(Nc1nc(-c2ccccc2Cl)cs1)c1cc(-c2ccc(Cl)cc2)nc2ccc(Cl)cc12`: the growth in [1] is 73.9% (inactive); in test [2], 30.3% (inactive); in test [3] it was 28.4% (inactive); in [4], 98.4% (inactive); in test [5], 36.9% (inactive); in [6], 81.7% (inactive). For the same molecule, the growth in [9] was 28.4% (inactive); in test [7], 18.4% (inactive); in test [8], 12.9% (inactive).

For `CNc1ccc(CSc2ccc(C)cc2)cc1`, the growth in [1] was 102% (inactive); in test [2] it was 29.4% (inactive); in test [3], 24.1% (inactive); in test [4], 86.1% (inactive); in [5], 108% (inactive); in [6], 73.2% (inactive). Further, the growth in test [9] was 43.7% (inactive); in test [7], 82.6% (inactive); in [8], 80.4% (inactive).

For the molecule `O=C(C[n+]1ccccc1)c1ccc2ccccc2c1`, the growth in [1] is 88.2% (inactive); in [2], 93.8% (inactive); in test [3], 74% (inactive); in [4], 102% (inactive); in test [5], 102% (inactive); in test [6], 96.7% (inactive). The growth in [7] is 96% (inactive); in test [8], 92.1% (inactive).

As for `O=C(N/N=C/c1ccccc1)C(Oc1ccccc1)c1ccccc1` (stereo not drawn), the growth in test [1] was 80.8% (inactive); in [2], 96.5% (inactive); in [3] it was 76% (inactive); in test [4], 106% (inactive); in [5] it was 93.1% (inactive); in test [6], 85.6% (inactive). The growth in test [9] was 93.7% (inactive); in [7] it was 101% (inactive); in test [8], 91.8% (inactive).
